The list is not random: actives were taken first. Their share in the collection is about 2.5%.
Marburg entry inh = inhibitors of Marburg virus binding or cell entry; Marburg virus pseudotyped entry inhibition, cell reporter; Potency, µM (highest dose often 37.8 µM), without a hit: at the highest dose activity change, negative = inhibition, actives largely listed as inhibitors; 300,000 compounds, 1.8% hits; AID 540276; calls by dose curve; tested in HEK293 cells
Vaccinia mCherry = vaccinia inhibition (mCherry reporter). Vaccinia virus mCherry reporter infection, fluorescence. 310,000 compounds, 0.63% hits. Potency, µM (top dose mostly 36.5 µM), for inactives: at the top dose activity change, negative = inhibition, actives largely listed as inhibitors. AID 720579; calls by dose curve; tested in A549 cells; also: nearly all actives have a fitted effect of over 35% in size
LASV entry inh = inhibitors of Lassa virus binding or cell entry; Lassa virus pseudotype entry inhibition, cell reporter; Potency, µM (doses to about 37.9 µM), inactives show top-dose activity change, negative = inhibition, most hits filed as inhibitors; 300,000 compounds, 1.2% hits; AID 540256; calls by dose curve; tested in HEK293 cells; also: nearly all actives have a fitted effect of over 50% in size
Vaccinia Venus = vaccinia inhibition (Venus reporter). Vaccinia virus Venus reporter expression, fluorescence. Potency, µM (top dose mostly 36.5 µM), inactives show at the highest dose activity change, negative = inhibition, most hits filed as inhibitors. 330,000 compounds, 0.46% hits. AID 720580; calls by dose curve; tested in A549 cells; also: nearly all actives have a fitted effect of over 30% in size
* hit, by the source's call; i = inactive; ? = inconclusive; / = no result given; [ ] = remark or other dose. % is scaled to controls: 0 for no effect and ±100 for the full control effect; potency is read from the fitted curve at half-maximal effect.

SMILES	Marburg entry inh	Vaccinia mCherry	LASV entry inh	Vaccinia Venus
Oc1ccc(Br)cc1/C=N/Nc1nc(N2CCCCC2)nc(N2CCOCC2)n1	2.51µM*	-19.6%	-20.2%[46.1 µM]	-0.8%
O=C(c1ccc2c(c1)N(Cc1ccc(F)cc1)C(=O)c1ccccc1S2(=O)=O)N1CCN(Cc2ccccc2)CC1	?	-20.8%	?	-21.6%
CN(C)CCCN1c2ccccc2Sc2ccccc21	18.3µM*	?	?	-23.9%
COc1cnc(-c2ccccn2)nc1Sc1ccccc1	?	?	-20.0%	-26.6%
Cc1ccc(C(=O)Nc2cccc(-c3nc(CNC(=O)C4(C)CC4)c(C)o3)c2)s1	/	-12.7%	/	-14.7%
COCc1cc(N2CCN(c3ccccc3F)CC2)nc(-c2ccccc2)n1	15.2%[46.1 µM]	-11.4%	-2.2%	-0.6%
Cc1csc[n+]1CC(=O)c1ccc(I)cc1	/	-14.1%	/	-17.0%
Cc1cc(C)c(NC(=S)NC(=O)c2ccc(-c3ccccc3)cc2)c(C)c1	?	-14.3%	8.91µM*	-4.3%
CC1=NN(/C(=N\c2nnc(C)s2)Nc2ccc(C(C)(C)C)cc2)[C@H](c2ccc(C)cc2)S1	8.2µM*	/	-18.3%	/
Cc1nc2sccn2c1CN1Cc2ccccc2OC(c2ccccc2F)C1 (stereo not given)	/	-6.4%	/	-0.1%
COc1ccccc1[C@@]1(CC(=O)N2CCOCC2)CCO[C@@H](C(C)C)C1	-1.5%	/	/	/
Cc1cc(C)n2c(Nc3c(C)cccc3C)c(-c3ccccn3)nc2n1	/	?	/	5.3%
C/C(=N\NC(=O)COc1ccc(C(C)(C)C)cc1)c1ccc(N2CCOCC2)cc1	13.0%	/	1.3µM*	/
CCN(CC)CC(O)Cn1c2ccccc2c2ccccc21 (stereo not given)	12.6µM*	/	?	-14.0%
Cc1cc(C)cc(NC(=O)C2CC23CCN(Cc2ccc4ncccc4c2)CC3)c1 (stereo not given)	/	-3.3%	/	0.0%
CC1=CC(C)(C)n2c(O)c(N=NC(N)=S)c3c(C)ccc1c32	-2.7%	1.26µM*	-7.3%	?
N#C/C(=C\C=C\c1ccccc1[N+](=O)[O-])C(=O)NCc1ccccc1	?	-29.6%	10µM*	-16.6%
O=C(NCC1CCC2(CCN(Cc3c[nH]c4ccccc34)CC2)O1)C1CCOCC1 (stereo not given)	/	1.9%	/	-1.7%
COc1cccc2nccc(/C=C/c3ccc(N(C)C)cc3)c12	/	-19.0%	/	44.3%
CCC1(C2CCN(C(=O)c3ccc4ccccc4c3)CC2)NC(=O)N(CCc2scnc2C)C1=O (stereo not given)	/	-10.3%	/	-3.5%
O=C(CCS(=O)(=O)c1ccc(Br)cc1)Nc1cc(F)ccc1F	?	11.2µM*	-7.8%	?
O=C(NCC(c1cccs1)N1CCOCC1)c1cn(-c2ccccc2)nc1-c1ccccc1 (stereo not given)	12.6µM*	-23.5%	-0.3%	-12.9%
CN(C)c1ccc(CNC2CC(C)(C)NC(C)(C)C2)cc1	?	-25.4%	11.6µM*	-13.8%
C=CCn1c(/N=C/c2ccc(N(C)C)cc2)nc2ccccc21	?	-13.4%	6.1%	-6.6%
CCN(CC)CCCNc1cc(C)nc2cc(-c3cccs3)nn12	17.8µM*	-5.1%	-18.1%[46.1 µM]	-12.1%
SMILES	Marburg entry inh	Vaccinia mCherry	LASV entry inh	Vaccinia Venus
O=C(NCC1(N2CCOCC2)CCCC1)c1cnn(-c2nccc(-c3cccs3)n2)c1C1CC1	/	-10.9%	/	10.4%
O=C(O)c1ccc(NC2=C/C(=N/S(=O)(=O)c3ccccc3)c3ccccc3C2=O)cc1	3.98µM*	?	7.08µM*	?
Cc1[nH]c2ccccc2c1/C=C/c1nc2ccccc2c(=O)n1CCO	?	?	11.2µM*	?
NCCCN(Cc1ccc(Cl)c(Cl)c1)c1ccccn1	/	-1.2%	/	-20.0%
Cc1noc(-c2ccc(-c3noc(-c4ccc(F)cc4)n3)cc2)n1	/	-12.0%	5.4%[46.1 µM]	-4.9%
c1ccc(-c2nc(NCc3ccco3)c3ccccc3n2)nc1	?	?	?	11.2µM*
Cc1ccccc1C(=O)N1CCN(c2ccc(NC(=O)c3ccc([N+](=O)[O-])o3)cc2)CC1	?	-9.0%	-29.8%[46.1 µM]	-21.0%
CCCCC(=O)NC(c1ccc(OC)cc1)c1ccc2cccnc2c1O (stereo not given)	/	10µM*	/	?
CC(CCc1ccc(O)cc1)NCCC(c1ccccc1)c1ccccc1 (stereo not given)	7.08µM*	?	?	-17.0%
Cc1nnc2n(-c3ccccc3)c(=O)c3c4c(sc3n12)C[C@H](C)CC4	-19.5%	/	/	/
COc1cccc2nc3c(C(=O)NCCN(C)C)cccc3cc12	7.08µM*	3.55µM*	?	4.47µM*
Cc1cccc2nc(-c3ccccn3)c(Nc3ccc(F)cc3)n12	?	10µM*	?	?
COc1ccc(CCn2c(=S)[nH]c(=O)c3[nH]cnc32)cc1OC	/	i	/	-11.3%
Cc1ncc2c(c1CNS(=O)(=O)N(C)C)CCN(C(=O)/C=C/c1ccccc1Cl)C2	/	-20.0%	/	-13.4%
Cc1cccc(C)c1OCC(=O)Nc1cccc(S(=O)(=O)N2CCCC2)c1	?	-27.5%	?	-20.9%
NC(=O)N/N=C\c1cc(Br)ccc1O	1.8%	-12.5%	18.4%	-17.2%
COc1cc2nc(CN3CC=C(c4ccccc4)CC3)[nH]c(=O)c2cc1OC	15.9%[46.1 µM]	5.62µM*	?	?
CC1=C([N+](=O)[O-])C(c2ccccc2)C2=C(N1)c1ccccc1C2=O (stereo not given)	?	12.6µM*	?	?
O=C(c1ccc2c(c1)OCO2)N1CCOc2ccc(CN3CCC(Oc4cccnc4)CC3)cc2C1	/	-11.0%	/	-6.7%
CCCn1c(N)c(C(=O)CSc2nc3ccccc3s2)c(=O)[nH]c1=O	?	11.2µM*	?	-14.7%
COc1ccc(-c2nn(-c3ccccc3)cc2C(=O)O)cc1	/	-5.3%	/	6.0%
Cc1cc2nn(-c3cccc4ccccc34)nc2cc1N	?	-8.5%	28.1%	-2.5%
O=C(CCc1nnc2n(Cc3ccccc3Cl)c(=O)c3ccccc3n12)Nc1ccc(F)cc1	?	10µM*	/	10µM*
CCCCCCN1C[C@H](n2cc(C3CC3)nn2)[C@@H](O)C[C@H]1c1ccc(Cl)cc1	/	/	15.8µM*	/
CN(C)c1ccc(/C=C/c2cc[n+](C)c3ccc4ccccc4c23)cc1	/	36.7%	/	?
SMILES	Marburg entry inh	Vaccinia mCherry	LASV entry inh	Vaccinia Venus
O=C(COC(=O)c1ccccc1Nc1ccccc1)NCc1ccccc1	15.0%	-19.6%	8.3%	-21.9%
Nc1ccc2c(c1)C(=O)c1ccccc1C2=O	16.0%	-12.8%	-1.4%[46.1 µM]	4.7%
Cc1ccc(S(=O)(=O)NCC(=O)N/N=C/c2ccccc2O)cc1	?	?	7.3µM*	?
CC(C)OCCCn1c(=S)[nH]c2ccc(N3CCOCC3)cc2c1=O	?	/	5.8µM*	/
S=c1[nH]nc(COc2ccccc2)n1/N=C/c1ccc(Br)s1	20.8%	-10.7%	?	-5.8%
O=C(CCCN1CCC(O)(c2cccc(C(F)(F)F)c2)CC1)c1ccc(F)cc1	11.2µM*	i	?	-7.4%
C[C@@H](c1ccccc1)N1C(=O)[C@@H]2[C@H]3[C@H](O)[C@H](O)CC(=NNC(=O)OCc4ccccc4)[C@@H]3CC[C@H]2C1=O	-18.4%[14.2 µM]	/	/	/
Cc1ccc(C)c(N2CCN(S(=O)(=O)c3ccc4c(c3)CCCN4C(=O)C3CCC3)CC2)c1	/	-16.9%	-28.1%[46.1 µM]	-15.4%

From PubChem
